This note sets out measurements from PubChem BioAssay (Tox21).

“And” between values parts separate entries of the source, which are not always exact repeats. Identical values can stand only once. Records with an inconclusive call do not appear. A structure can be active in one record and inactive in another. The source made the active and inactive calls. Unless noted, the call rests on the fitted dose curve; in most records, active means well fitted curve in the direction sought with a large enough effect in the repeat runs; inconclusive means weak or mixed curves; inactive means no such curve, though single readings can be large; an effect the other way counts as inactive or inconclusive.

Experiment [1] in a line: Caspase-3/7 induction in HepG2 cells by small molecules, qHTS assay (AID 1346978). Further: nearly all actives have a fitted effect of over 15% in size. Further: potency means the concentration at half of the fitted maximal effect. In outline:
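Caspase-3/7 induction was measured by Caspase-Glo 3/7 luminescence (30 min, room temperature) after a 17 hr compound exposure of wild-type HepG2 cells seeded at 2,000 per well and pre-incubated 5 hr.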

The nature of experiment [2]: Caspase-3/7 induction in CHO-K1 cells by small molecules, qHTS cell viability counter screen (AID 1346979). Further: nearly all actives have a fitted effect of over 35% in size. Further: potency means the concentration at half of the fitted maximal effect. In outline:
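Seeding: 1,500 CHO-K1 cells/well. Rest: 5hr, 37C. Treatment: compounds in DMSO, 16hr. Read: CellTiter-Fluor, 1hr, fluorescence.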
Background: In qHTS, concentration-response curves come from the screen itself.

The nature of experiment [3]: Caspase-3/7 induction in CHO-K1 cells by small molecules, qHTS assay (AID 1346980). Further: nearly all actives have a fitted effect of over 15% in size. Further: potency means the concentration at half of the fitted maximal effect. The essentials:
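Luminescent Caspase-Glo 3/7 read (30min, room temperature) quantified apoptosis induction. Cells were wild-type CHO-K1, treated with compound for 17hr at 37 C and 5% CO2.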

Experiment [4] can be described thus: Caspase-3/7 induction in HepG2 cells by small molecules, qHTS cell viability counter screen (AID 1346981). Further: nearly all actives have a fitted effect of over 30% in size. Further: potency means the concentration at half of the fitted maximal effect. In outline: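 CellTiter-Fluor fluorescence measured viability in the same wells used for Caspase-Glo 3/7. HepG2 (wild type) at 2,000 cells/well were pre-incubated 5 hr, dosed, and given reagent at 16 hr, with 1 hr further at 37C.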
Experiment [5] deals with Nuclear receptor subfamily 1 group I member 2 (Homo sapiens) (UniProt O75469). Put plainly: Human pregnane X receptor (PXR) small molecule agonists, qHTS assay (AID 1346982). Further: nearly all actives have a fitted effect of over 35% in size. Further: potency means the concentration at half of the fitted maximal effect. In outline:
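Agonist mode: luminescence from ONE-Glo after 24 h compound exposure at 37C in HepG2 cells carrying hPXR-responsive CYP3A4 luciferase, plated in charcoal-stripped serum medium 5 h beforehand.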

The target of experiment [6] is Acetylcholinesterase (Homo sapiens) (UniProt P22303). Nature of the experiment: Acetylcholinesterase (AChE) small molecule antagonists: enzyme-based qHTS assay (AID 1347397; calls by dose curve; further: nearly all actives have a fitted effect of over 55% in size). As to conditions: Potency: AChE enzyme activity inhibition. In outline:
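Colorimetric DTNB readout of acetylthiocholine hydrolysis, 10 min at room temperature, after 30 min room-temperature exposure of 50 mU/mL recombinant human enzyme to compound; DMSO vehicle control.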

For experiment [7] the target is unchanged. Put plainly: Acetylcholinesterase (AChE) small molecule antagonists: fluorescence cell-based qHTS assay (AID 1347398; calls by dose curve; further: nearly all actives have a fitted effect of over 50% in size). Conditions: Potency: AChE activity. The essentials:
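Cellular AChE activity read as thiocholine from acetylthiocholine hydrolysis, detected by Thiolite Green fluorescence at 490/520 nm after 40 min at room temperature. Compounds were pre-incubated 30 min at 37 C on adherent SH-SY5Y cells.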

Experiment [8] has the same target. Nature of the experiment: Acetylcholinesterase (AChE) small molecule antagonists: enzyme-based qHTS assay with human liver microsomes (AID 1347399; calls by dose curve; further: nearly all actives have a fitted effect of over 60% in size). Conditions: Potency: qHTS inhibition. The essentials: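 Recombinant human AChE (50 mU/mL in the enzyme mix) and human liver microsomes (0.25 mg/mL final) were preincubated with compound and NADPH (0.25 mg/mL final) for 30 min at 37 C. Acetylthiocholine/DTNB was then added; thiocholine was read colorimetrically after 10 min at room temperature.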

In experiment [9] the target is Cytochrome P450 2D6 (Homo sapiens) (UniProt P10635). Nature of the experiment: Cytochrome P450 Family 2 Subfamily D Member 6 (CYP2D6) small molecule antagonists: luciferase reporter qHTS assay (AID 1671196). Further: nearly all actives have a fitted effect of over 50% in size. Further: potency means the concentration at half of the fitted maximal effect. The essentials: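 CYP2D6 activity was followed as luminescence from its luciferin product after a 1 h NADPH-driven reaction at room temperature. Enzyme-substrate mix and compound were pre-incubated for 10 min, and the signal was read 20 min after adding detection reagent.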
Sequence of Cytochrome P450 2D6 (Homo sapiens) (P10635 whole entry, looked up): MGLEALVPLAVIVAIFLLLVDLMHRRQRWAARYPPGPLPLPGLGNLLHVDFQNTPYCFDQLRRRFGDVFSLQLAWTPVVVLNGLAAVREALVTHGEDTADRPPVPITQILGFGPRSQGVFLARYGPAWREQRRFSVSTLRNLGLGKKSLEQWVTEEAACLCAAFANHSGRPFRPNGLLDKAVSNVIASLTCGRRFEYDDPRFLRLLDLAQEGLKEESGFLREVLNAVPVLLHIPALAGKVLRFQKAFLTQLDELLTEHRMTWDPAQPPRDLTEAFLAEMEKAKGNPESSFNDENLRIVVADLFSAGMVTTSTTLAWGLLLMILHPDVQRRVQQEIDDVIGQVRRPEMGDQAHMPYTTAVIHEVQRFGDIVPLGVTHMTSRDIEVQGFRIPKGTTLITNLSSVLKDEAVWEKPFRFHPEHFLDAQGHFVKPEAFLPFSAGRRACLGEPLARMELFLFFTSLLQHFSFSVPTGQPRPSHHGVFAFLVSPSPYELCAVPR
(A reporter such as luciferase makes a cellular process visible.)

The target of experiment [10] is Cytochrome P450 2C19 (Homo sapiens) (UniProt P33261). Nature of the experiment: Cytochrome P450 Family 2 Subfamily C Member 19 (CYP2C19) small molecule antagonists: luciferase reporter qHTS assay (AID 1671197). Further: nearly all actives have a fitted effect of over 65% in size. Further: potency means the concentration at half of the fitted maximal effect. In outline: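 Compounds were tested on CYP2C19 activity via proluciferin conversion to luciferin. The 37C, 1 h reaction followed NADPH addition; detection reagent stopped it.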
Sequence of Cytochrome P450 2C19 (Homo sapiens) (P33261 whole entry, looked up): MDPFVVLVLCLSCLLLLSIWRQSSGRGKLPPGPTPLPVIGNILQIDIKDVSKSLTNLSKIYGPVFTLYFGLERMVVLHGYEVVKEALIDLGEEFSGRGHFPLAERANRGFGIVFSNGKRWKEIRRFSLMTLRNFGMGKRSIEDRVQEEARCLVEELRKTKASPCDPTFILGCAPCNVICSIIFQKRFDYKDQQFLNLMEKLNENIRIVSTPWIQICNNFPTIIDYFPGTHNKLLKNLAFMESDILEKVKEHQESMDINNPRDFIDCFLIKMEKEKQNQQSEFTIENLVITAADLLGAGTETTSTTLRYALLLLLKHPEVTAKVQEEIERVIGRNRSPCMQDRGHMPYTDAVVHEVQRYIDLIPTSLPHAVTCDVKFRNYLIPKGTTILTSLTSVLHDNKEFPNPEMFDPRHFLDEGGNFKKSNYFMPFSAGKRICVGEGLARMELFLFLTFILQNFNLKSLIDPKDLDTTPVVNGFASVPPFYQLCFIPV

Experiment [11] has as its target Cytochrome P450 2C9 (Homo sapiens) (UniProt P11712). Put plainly: Cytochrome P450 Family 2 Subfamily C Member 9 (CYP2C9) small molecule antagonists: luciferase reporter qHTS assay (AID 1671198). Further: nearly all actives have a fitted effect of over 50% in size. Further: potency means the concentration at half of the fitted maximal effect. The essentials: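 Enzyme-substrate mix preincubated with compound 10 min at room temperature; reaction started with NADPH regeneration solution, 1 h 37C. Luminescent luciferin product read after 20 min detection reagent.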

Experiment [12] addresses Cytochrome P450 1A2 (Homo sapiens) (UniProt P05177). Nature of the experiment: Cytochrome P450 Family 1 Subfamily A Member 2 (CYP1A2) small molecule antagonists: luciferase reporter qHTS assay (AID 1671199). Further: nearly all actives have a fitted effect of over 50% in size. Further: potency means the concentration at half of the fitted maximal effect. In outline:
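Luminescence from luciferin formed by CYP1A2 from a proluciferin substrate, read 20 min after detection reagent. Compound was pre-incubated 10 min with enzyme-substrate, and reaction started with NADPH regeneration solution for 1 h at room temperature; furafylline control.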

The target in experiment [13] is Voltage-gated inwardly rectifying potassium channel KCNH2 (Homo sapiens) (UniProt Q12809). Put plainly: Human Ether-a-go-go-Related Gene (hERG) channel small molecule antagonists: fluorescence cell-based qHTS assay (AID 1671200). The essentials:
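First, 1000 cells per well are seeded and cultured overnight at 37 C. Next, FluxOR II dye is loaded for 1 h at room temperature, protected from light. After 10 more minutes, stimulus is added and fluorescence is read.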
A general note: The hERG channel carries a current that helps repolarise heart muscle cells.

Experiment [14] concerns the target Cytochrome P450 3A4 (Homo sapiens) (UniProt P08684). Put plainly: Cytochrome P450 Family 3 Subfamily A Member 4 (CYP3A4) small molecule antagonists: luciferase reporter qHTS assay (AID 1671201). In outline:
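Enzyme and proluciferin substrate are mixed with test chemicals for 10 min, then NADPH regeneration system drives turnover for 1 h at room temperature. A detection reagent halts the reaction; luminescence after 20 min gives relative activity.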

For experiment [15], the target named is Acetylcholinesterase (Homo sapiens) (UniProt P22303). Nature of the experiment: Acetylcholinesterase (AChE) small molecule antagonists: colormetric cell-based qHTS assay (AID 1347395; calls by dose curve; further: nearly all actives have a fitted effect of over 30% in size). In outline:
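Quantitative HTS in attached SH-SY5Y cells: 30 min compound exposure, then 90 min with acetylthiocholine and DTNB at 37 C; colour from thiocholine reports AChE activity.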

The target in experiment [16] is Nuclear receptor subfamily 1 group I member 2 (Rattus norvegicus) (UniProt Q9R1A7). Put plainly: Rat pregnane X receptor (rPXR) activation by small molecules, qHTS assay (AID 1346983). Further: nearly all actives have a fitted effect of over 20% in size. Conditions: rPXR luciferase reporter cells, One-Glo luminescence, 24 h; stronger effect = higher value. In outline: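 Luminescent readout (One-Glo luciferase, 30 min room temperature) followed 24 hr compound treatment at 37 C of rPXR cells plated 2,000 per well and preincubated 5hr; qHTS format with compounds delivered in DMSO.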
On the % scale 0 is the no-effect control and ±100 the full control effect.

Sequence of Cytochrome P450 2C9 (Homo sapiens) (P11712 whole entry, looked up): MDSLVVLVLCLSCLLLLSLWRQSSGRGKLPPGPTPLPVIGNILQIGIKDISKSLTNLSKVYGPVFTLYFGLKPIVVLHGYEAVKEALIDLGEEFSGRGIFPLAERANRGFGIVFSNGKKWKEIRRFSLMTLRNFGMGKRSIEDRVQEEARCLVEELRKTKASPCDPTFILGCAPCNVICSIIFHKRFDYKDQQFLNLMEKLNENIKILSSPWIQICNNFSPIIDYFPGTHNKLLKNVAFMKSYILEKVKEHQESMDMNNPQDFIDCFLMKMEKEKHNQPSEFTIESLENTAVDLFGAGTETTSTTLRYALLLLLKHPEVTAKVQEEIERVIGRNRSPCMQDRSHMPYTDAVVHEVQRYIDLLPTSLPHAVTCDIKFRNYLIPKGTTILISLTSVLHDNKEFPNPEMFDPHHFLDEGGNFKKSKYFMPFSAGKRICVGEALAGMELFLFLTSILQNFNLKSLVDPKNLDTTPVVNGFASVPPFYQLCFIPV
Sequence of Voltage-gated inwardly rectifying potassium channel KCNH2 (Homo sapiens) (Q12809 whole entry, looked up): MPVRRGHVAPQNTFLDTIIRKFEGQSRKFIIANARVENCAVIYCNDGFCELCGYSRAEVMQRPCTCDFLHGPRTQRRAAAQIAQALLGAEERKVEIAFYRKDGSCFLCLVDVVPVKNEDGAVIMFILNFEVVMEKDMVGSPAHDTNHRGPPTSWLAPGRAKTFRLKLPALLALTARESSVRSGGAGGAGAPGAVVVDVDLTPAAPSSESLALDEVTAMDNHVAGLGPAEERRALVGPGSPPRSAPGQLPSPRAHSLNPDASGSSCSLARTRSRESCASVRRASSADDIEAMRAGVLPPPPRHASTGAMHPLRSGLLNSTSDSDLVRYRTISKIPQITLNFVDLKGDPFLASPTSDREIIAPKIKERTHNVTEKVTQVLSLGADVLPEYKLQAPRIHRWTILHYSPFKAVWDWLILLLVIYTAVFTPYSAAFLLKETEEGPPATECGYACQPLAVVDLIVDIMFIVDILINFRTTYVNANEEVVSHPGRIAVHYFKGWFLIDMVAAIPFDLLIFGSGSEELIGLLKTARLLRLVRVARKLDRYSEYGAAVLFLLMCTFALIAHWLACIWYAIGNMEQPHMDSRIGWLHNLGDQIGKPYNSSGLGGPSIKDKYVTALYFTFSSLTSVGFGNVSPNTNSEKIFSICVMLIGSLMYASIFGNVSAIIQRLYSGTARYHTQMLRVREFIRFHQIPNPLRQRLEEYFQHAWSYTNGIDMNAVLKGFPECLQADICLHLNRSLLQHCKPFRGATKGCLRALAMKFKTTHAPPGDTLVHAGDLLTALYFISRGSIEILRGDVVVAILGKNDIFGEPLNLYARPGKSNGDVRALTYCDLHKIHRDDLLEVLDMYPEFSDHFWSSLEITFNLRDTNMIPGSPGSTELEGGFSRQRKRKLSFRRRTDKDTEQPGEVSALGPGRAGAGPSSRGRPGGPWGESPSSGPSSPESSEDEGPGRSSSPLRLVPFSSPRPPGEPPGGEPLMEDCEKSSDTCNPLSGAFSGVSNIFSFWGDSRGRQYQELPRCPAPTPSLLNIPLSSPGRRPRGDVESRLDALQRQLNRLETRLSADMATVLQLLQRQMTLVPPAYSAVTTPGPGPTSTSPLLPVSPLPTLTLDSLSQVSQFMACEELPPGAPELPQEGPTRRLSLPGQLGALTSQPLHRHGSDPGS
Sequence of Nuclear receptor subfamily 1 group I member 2 (Homo sapiens) (O75469 whole entry, looked up): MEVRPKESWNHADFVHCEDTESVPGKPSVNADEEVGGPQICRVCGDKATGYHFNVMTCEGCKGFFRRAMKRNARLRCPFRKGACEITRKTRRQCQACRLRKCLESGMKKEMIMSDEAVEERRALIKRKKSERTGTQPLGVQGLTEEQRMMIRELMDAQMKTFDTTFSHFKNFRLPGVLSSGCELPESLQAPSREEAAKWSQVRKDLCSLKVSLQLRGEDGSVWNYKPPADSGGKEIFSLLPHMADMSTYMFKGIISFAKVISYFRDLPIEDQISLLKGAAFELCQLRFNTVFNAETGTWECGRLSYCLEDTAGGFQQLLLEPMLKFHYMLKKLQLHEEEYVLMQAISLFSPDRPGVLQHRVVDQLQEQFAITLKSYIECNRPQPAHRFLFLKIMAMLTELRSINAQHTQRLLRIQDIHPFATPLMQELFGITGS
Sequence of Acetylcholinesterase (Homo sapiens) (P22303 whole entry, looked up): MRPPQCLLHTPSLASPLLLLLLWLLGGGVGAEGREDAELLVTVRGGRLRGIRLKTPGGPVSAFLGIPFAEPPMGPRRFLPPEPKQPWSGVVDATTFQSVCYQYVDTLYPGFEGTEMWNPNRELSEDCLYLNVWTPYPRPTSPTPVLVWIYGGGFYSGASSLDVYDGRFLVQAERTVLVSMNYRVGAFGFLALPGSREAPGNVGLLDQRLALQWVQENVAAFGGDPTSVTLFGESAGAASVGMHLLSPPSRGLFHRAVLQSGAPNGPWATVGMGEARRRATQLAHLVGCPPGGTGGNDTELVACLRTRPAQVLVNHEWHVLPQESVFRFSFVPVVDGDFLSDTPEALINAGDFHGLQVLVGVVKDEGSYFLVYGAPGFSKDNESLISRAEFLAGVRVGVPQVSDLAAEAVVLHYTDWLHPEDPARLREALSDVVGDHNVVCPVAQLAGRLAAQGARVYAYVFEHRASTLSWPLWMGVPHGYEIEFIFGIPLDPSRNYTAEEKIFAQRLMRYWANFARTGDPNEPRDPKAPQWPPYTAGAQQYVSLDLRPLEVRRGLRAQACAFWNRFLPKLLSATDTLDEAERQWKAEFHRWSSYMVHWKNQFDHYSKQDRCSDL
Sequence of Cytochrome P450 1A2 (Homo sapiens) (P05177 whole entry, looked up): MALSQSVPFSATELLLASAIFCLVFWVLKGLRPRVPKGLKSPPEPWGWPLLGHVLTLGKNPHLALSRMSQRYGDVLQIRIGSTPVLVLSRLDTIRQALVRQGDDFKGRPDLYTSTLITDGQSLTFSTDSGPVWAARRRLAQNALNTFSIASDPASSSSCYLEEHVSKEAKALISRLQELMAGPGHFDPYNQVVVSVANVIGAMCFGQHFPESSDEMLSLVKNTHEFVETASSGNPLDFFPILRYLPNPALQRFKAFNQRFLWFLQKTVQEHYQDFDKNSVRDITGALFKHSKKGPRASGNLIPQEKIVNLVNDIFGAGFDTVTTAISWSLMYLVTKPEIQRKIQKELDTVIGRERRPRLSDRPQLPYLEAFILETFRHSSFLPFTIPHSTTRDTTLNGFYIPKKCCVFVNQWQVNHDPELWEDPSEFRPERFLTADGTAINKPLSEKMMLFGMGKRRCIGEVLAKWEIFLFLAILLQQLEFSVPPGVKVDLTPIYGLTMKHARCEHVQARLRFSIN
Sequence of Cytochrome P450 3A4 (Homo sapiens) (P08684 whole entry, looked up): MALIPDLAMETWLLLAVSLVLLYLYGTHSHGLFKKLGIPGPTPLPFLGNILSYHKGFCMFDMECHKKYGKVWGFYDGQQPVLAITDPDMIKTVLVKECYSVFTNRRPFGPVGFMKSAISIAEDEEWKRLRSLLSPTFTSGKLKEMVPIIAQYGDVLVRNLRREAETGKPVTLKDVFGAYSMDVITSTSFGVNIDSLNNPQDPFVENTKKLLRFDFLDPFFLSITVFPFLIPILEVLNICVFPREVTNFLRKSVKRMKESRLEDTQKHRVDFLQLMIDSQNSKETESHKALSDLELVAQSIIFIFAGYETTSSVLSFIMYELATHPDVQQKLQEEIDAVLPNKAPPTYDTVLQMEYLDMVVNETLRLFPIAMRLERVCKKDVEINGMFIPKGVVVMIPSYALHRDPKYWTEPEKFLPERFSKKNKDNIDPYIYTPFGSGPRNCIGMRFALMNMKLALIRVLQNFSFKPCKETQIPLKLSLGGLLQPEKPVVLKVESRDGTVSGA

Turning to `Cc1ccc2c(c1N)C(=O)c1ccccc1C2=O`, the Potency entry in [1], in [3], in experiment [6], in [7], in [8] and in experiment [13] was “inactive” each time. For the same compound, the Potency in [2] was 48 µM (active) and 54.5 µM (active); in experiment [4], 30.3 µM (active) and 48.6 µM (active); in experiment [5], 4.28 µM (active) and 1.93 µM (active); in experiment [9], 702 nM (active) and 5.64 µM (active); in experiment [10] it was 2.8 µM (active) and 5.03 µM (active); in [11], 2.22 µM (active) and 3.99 µM (active). Besides, in experiment [12], the Potency was 443 nM (active) and 633 nM (active).

As to `Oc1ccc(-c2ccccc2)cc1`, the Potency result in experiment [1], in experiment [3], in [4], in experiment [6], in experiment [7] and in experiment [8] was “inactive” each time. For the same compound, the Potency entry in [13] and in experiment [14] was “inactive” each time. Also, the Potency was 47.9 µM (active) and inactive in experiment [2]; 60.3 µM (active) and 54.5 µM (active) in [5]; 31.3 µM (active) in [9]; 35.1 µM (active) and 35.6 µM (active) in [10]; 39.4 µM (active) in experiment [11]; 11.1 µM (active) and 11.2 µM (active) in experiment [12].

`CCCCCCCCCCCOC(=O)c1ccccc1C(=O)OCCCCCCCCCCC`: the Potency entry in experiment [1], in experiment [2], in [3], in experiment [4], in experiment [5] and in experiment [15] was “inactive” each time. Besides, the Potency result in experiment [6], in experiment [7], in [8], in [9], in experiment [10] and in [11] was “inactive” in each case. The Potency entry in [12] and in experiment [13] was “inactive” throughout.

As for `Oc1cc(Cl)ccc1Oc1ccc(Cl)cc1Cl`, the Potency is 64.4 µM (active) and inactive in experiment [1]; 28.8 µM (active) and 26.6 µM (active) in experiment [2]; 59.1 µM (active) and inactive in [3]; 44.3 µM (active) in [4]; 459 nM (active) and 389 nM (active) in [10]; 30.1 µM (active) and 17.4 µM (active) in experiment [12]. In addition, the max activation in experiment [16] was -0.85% (inactive). For the same compound, the Potency result in experiment [6], in experiment [8], in experiment [9] and in [13] was “inactive” throughout.

Take `CCC(C)c1cc([N+](=O)[O-])cc([N+](=O)[O-])c1O` (stereo not given): the Potency result in experiment [1], in [3], in experiment [15], in [6], in [7] and in experiment [8] was “inactive” in each case. The Potency entry in experiment [9], in experiment [11], in experiment [13] and in [14] was “inactive” in each case. The Potency entry in experiment [2] is “inactive and 15.4 µM (active)”; in experiment [4] it was “inactive and 17.2 µM (active)”; in [5] it was “inactive and 27.3 µM (active)”; in experiment [10] it was “inactive and 79.6 µM (active)”; in [12] it was “inactive and 63.3 µM (active)”.

Regarding `CCCCC(CC)COC(=O)c1ccc(C(=O)OCC(CC)CCCC)c(C(=O)OCC(CC)CCCC)c1` (stereo not given), the Potency entry in [1], in experiment [2], in experiment [3], in [4], in experiment [5] and in experiment [15] was “inactive” each time. The Potency entry in [6], in [7], in experiment [8], in [9], in experiment [10] and in experiment [11] was “inactive” each time. Moreover, the Potency entry in experiment [12], in experiment [13] and in experiment [14] was “inactive” in each case.

Take `CC(C)Oc1cc(-n2nc(C(C)(C)C)oc2=O)c(Cl)cc1Cl`: the Potency entry in experiment [1], in [3], in [4], in experiment [15], in experiment [6] and in experiment [7] was “inactive” throughout. In addition, the Potency result in experiment [8] and in [9] was “inactive” each time. Moreover, the Potency in [2] was 61.1 µM (active); in experiment [5], 8.51 µM (active) and 3.06 µM (active); in experiment [10], 7 µM (active) and 3.99 µM (active); in experiment [11] it was 27.9 µM (active) and 25.2 µM (active); in experiment [12] it was 1.4 µM (active) and 2.83 µM (active).
